According to PubChem BioAssay:
Values joined by “and” are separate entries in the source; they are usually repeats but may differ in a detail not shown here. Identical values can stand only once. Active and inactive are the calls of the source.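 The calls were made as follows, unless noted: active = normalized viability below 100% at a tested concentration; inactive = the rest.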

How the values were obtained:
[1] = Wnt pathway potentiators raising nuclear beta-catenin – imaging, WNT3A-conditioned medium, mouse C2C12, NPC library, primary screen (AID 1117326; in the data active = nuclear beta-catenin stimulation mostly above about 4.2%, no sharp cut-off; inactive = mostly below about 10%); conditions: stronger effect = higher value
[2] = stimulators of insulin release from INS-1E, primary screen, cell-based, 5 mM glucose, NPC library (AID 1117329;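 active = compound raises insulin release from rat beta cells at 5 mM glucose, no numeric limit stated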); conditions: rat INS-1E insulin secretion, at 10 µM, stronger effect = higher value
[3] = growth inhibition of GSK3B-pretreated HCT116 cells – cell-based, CellTiter-Glo, 0.2 to 20 µM (AID 1117336;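 active = compounds lowering colon cancer cell viability after pretreatment blocking the GSK3B kinase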); conditions: HCT116 viability after GSK3B inhibitor, at 20 µM, stronger effect = higher value
[4] = inhibition of endothelial tube formation, primary screen, imaging, VEGF stimulated, CD31 staining, tube area, NPC library (AID 1117340;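 active = compound that reduces growth-factor-driven endothelial tube area in a mixed cell culture, no cutoff stated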); conditions: VEGF-stimulated ADSC/ECFC co-culture, at 10 µM, stronger effect = higher value
[5] = GLP1 release stimulators, primary, NCI-H716, NPC library (AID 1117341;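 active = compound raises GLP1 secretion from the human gut endocrine cells, with no numeric limit stated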); conditions: NCI-H716 cells, at 10 µM, stronger effect = higher value
[6] = HCT116 colon cancer cell growth inhibition, primary screen, CellTiter-Glo luminescence, NPC library (AID 1117342;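 active = compounds that lower survival of HCT116 colon cancer cells in the luminescence readout, no numeric limit stated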); conditions: at 20 µM (top of the series)
[7] = reduced SW480 viability measured with CellTiter-Glo, NPC library, primary (AID 1117343;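 active = compounds that lower viability of the colon cancer cells in the luminescence readout, with no numeric limit stated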); conditions: CellTiter-Glo luminescence; at 20 µM (top of the series) unless noted
[8] = NPC library primary testing for decreased DLD-1 cell viability via CellTiter-Glo (AID 1117346;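 active = compounds that lower survival of DLD-1 colon cancer cells in the luminescence readout, no cutoff given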); conditions: DLD-1 viability, CellTiter-Glo luminescence; at 20 µM (top of the series)
[9] = EMT-state selective cytotoxicity in co-culture – imaging, PC-3E GFP, TEM4-18 mCherry, primary screen (AID 1345086;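 active = compounds killing one labelled cell type while sparing the other, by normalised counts and ratio limits, not self-fluorescent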;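 as to all read-outs here: cells exposed to compound for 72 h before imaging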;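 as to red/green cell ratio (normalised): normalised mesenchymal count divided by normalised epithelial count so high means epithelial killing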); conditions: PC-3E GFP / TEM4-18 mCherry co-culture, imaging cell counts, at 1 µM; for red/green cell ratio (normalised): actives lie on both sides, counts scaled to control wells, 1 = unselective
[10] = viability loss with induced miR-34 in A549 – imaging, A549 dox-inducible miR-34, nuclei and caspase counts, primary screen (AID 1347080;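 active = compounds whose cell count with miR-34 switched on is under 0.7 times the count with it off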); conditions: A549 miR-34 inducible, Hoechst nuclei count, 48 h
[11] = MELAS cybrid and Rieske KO viability enhancers – cell-based, MELAS cybrids, Rieske KO mouse fibroblasts, CellTiter-Glo, primary screen (AID 1508586;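 active = mean z-score across replicates of 1.96 or higher in either the MELAS or the Rieske mutant cell line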;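 also: z relative to plate mean and SD of compound and empty wells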); conditions: low glucose
[12] = growth inhibition, single agent or in combination, cell-based, chromothripsis tumors, cisplatin or BGB combos (AID 1671449; in the data active = inhibition above about 80%;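 also: cells exposed for 96 hours; 0% = vehicle DMSO and 100% = killing by high DMSO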); conditions: LFS_MB_P medulloblastoma cells
[13] = growth inhibition, single agent and combos, cell-based, chromothripsis tumors, cisplatin or BGB combos (AID 1671450; in the data active = inhibition above about 80%;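 also: cells exposed to compound for four days; 0% = vehicle DMSO and 100% = cell killing by high DMSO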); conditions: HDN33 neuroblastoma cells, stronger effect = higher value
[14] = growth inhibition, single agents and combos, ICB984, cell-based, cisplatin or BGB combos, synergistic combos for chromothripsis tumors (AID 1671451; call rule not given here;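 also: cells exposed for 96 hours before readout; 0% = vehicle DMSO and 100% = killing by high DMSO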); conditions: ICB984 medulloblastoma cells, drug combinations, stronger effect = higher value
[15] = growth inhibition, single agents and combos, HTB85, cell-based, BGB or cisplatin IC20 combos, synergistic combos for chromothripsis tumors (AID 1671453; in the data active = inhibition above about 80%;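 also: cells exposed for 96 hours before readout; 0% = vehicle DMSO and 100% = high DMSO killing control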); conditions: HTB85 osteosarcoma cells, drug combinations, stronger effect = higher value
[16] = growth inhibition, MDA-MB-436, cell-based, BGB or cisplatin combos, synergistic combos for chromothripsis tumors (AID 1671458; call rule not given here;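 also: cells exposed for 96 hours; 0% = vehicle DMSO and 100% = killing by high DMSO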); conditions: MDA-MB-436 breast carcinoma growth inhibition, drug combinations, stronger effect = higher value
[17] = drug combination growth inhibition, ovarian cancer – cell-based, oncology-focused library, rucaparib conditional, profiling panel (AID 1508598); conditions: patient-derived ovarian cancer cells, CellTiter-Glo viability, 144 h, stronger effect = lower value
[18] = molecular target: NAD(+) hydrolase SARM1 (Homo sapiens) (UniProt Q6SZW1); assay: blocking NAD cleavage by SARM1 SAM-TIR – cell lysate, NAD-Glo luminescence (AID 1508614;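 active = compound whose remaining NAD level is above about 45 nM, limit read from the data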;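 also: higher remaining NAD means stronger inhibition of SARM1 NADase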); conditions: SAM-TIR HEK293T lysate NADase, at 1 µM, stronger effect = higher value
[19] = measured here: epithelial PC-3E GFP cell survival
[20] = measured here: mesenchymal TEM4-18 mCherry cell survival
[21] = stronger effect = lower value, cell number ratio, induced over uninduced
[22] = measured here: relative caspase fold change +Dox/-Dox
[23] = measured here: total cells with miR-34 induction, stronger effect = lower value
[24] = measured here: total cells without miR-34 induction
[25] = MELAS cybrid survival, CellTiter-Glo 48 h, stronger effect = higher value
[26] = Rieske KO mouse fibroblast survival, CellTiter-Glo 72 h

NAD(+) hydrolase SARM1 (Homo sapiens), sequence (Q6SZW1 whole entry, looked up): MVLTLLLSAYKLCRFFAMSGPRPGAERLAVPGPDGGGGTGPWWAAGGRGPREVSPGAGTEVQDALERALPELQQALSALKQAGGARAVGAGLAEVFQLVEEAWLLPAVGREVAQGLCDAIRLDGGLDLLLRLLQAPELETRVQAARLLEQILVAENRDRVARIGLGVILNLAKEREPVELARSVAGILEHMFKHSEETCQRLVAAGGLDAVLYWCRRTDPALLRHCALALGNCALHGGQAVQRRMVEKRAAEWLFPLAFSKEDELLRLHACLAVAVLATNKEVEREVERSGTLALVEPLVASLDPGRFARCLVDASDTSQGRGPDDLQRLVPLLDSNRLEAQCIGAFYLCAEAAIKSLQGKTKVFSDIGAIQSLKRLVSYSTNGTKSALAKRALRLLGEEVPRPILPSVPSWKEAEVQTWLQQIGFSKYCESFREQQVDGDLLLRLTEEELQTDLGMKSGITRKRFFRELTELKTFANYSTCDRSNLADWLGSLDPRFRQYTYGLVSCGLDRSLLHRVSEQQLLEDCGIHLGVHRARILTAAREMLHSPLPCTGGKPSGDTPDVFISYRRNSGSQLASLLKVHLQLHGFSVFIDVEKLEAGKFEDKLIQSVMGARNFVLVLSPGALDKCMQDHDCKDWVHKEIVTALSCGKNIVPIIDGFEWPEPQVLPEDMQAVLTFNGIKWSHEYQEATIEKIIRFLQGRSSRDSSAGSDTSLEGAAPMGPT

Structure (SMILES): CNC1CCCN(c2c(F)cc3c(=O)c(C(=O)O)cn(C4CC4)c3c2OC)C1 (stereo not given)
- nuclear beta-catenin stimulation ([1]; at 10 µM): -0.1% (inactive)
- nuclear beta-catenin stimulation ([1]; stimulation, at 2 µM): 0%
- insulin secretion stimulation [2]: 5.75% (inactive)
- viability decrease [3]: 42.9% (inactive)
- tube area decrease [4]: -9% (inactive)
- GLP1 secretion stimulation [5]: 1.4% (inactive)
- inhibition of viability [6]: 10.1% (inactive)
- viability decrease (inhibition) [7]: 6% (inactive)
- viability decrease (inhibition) [8]: -25.9% (inactive)
- red/green cell ratio (normalised) [9]: 1.13 (inactive)
- normalised cell number [9, 19]: 1.05
- normalised cell number [9, 20]: 1.18
- fold change [10, 21]: 0.938 (inactive)
- fold change [10, 22]: 0.74
- cell count [10, 23]: 8330
- cell count [10, 24]: 8880
- z-score [11, 25]: -0.145 (inactive)
- z-score [11, 26]: 0.59
- inhibition ([12]; at 0.5 µM, stronger effect = higher value): 6.49% (inactive)
- inhibition ([12]; measured here: combination with BGB IC20, at 0.005 µM): -28.5%
- inhibition ([12]; measured here: combination with BGB IC40, at 0.005 µM): -37.4%
- inhibition ([12]; measured here: combination with BGB IC40, at 0.05 µM): -26.1%
- inhibition ([12]; measured here: combination with cisplatin, at 0.5 µM, stronger effect = higher value): 1.25%
- inhibition ([12]; measured here: combination with cisplatin, at 5 µM, stronger effect = higher value): -35.3%
- inhibition ([13]; BGB combo, at 5 µM): -29.7%
- inhibition ([13]; at 0.5 µM): -41% (inactive)
- inhibition ([13]; cisplatin combo, at 5 µM): -60.5%
- inhibition ([13]; measured here: with BGB IC20 combination, at 0.5 µM): -39.7%
- inhibition ([13]; measured here: with cisplatin IC20 combination, at 0.5 µM): -37.4%
- inhibition ([13]; single agent, at 5 µM): -52%
- inhibition ([14]; BGB IC20 combo, at 0.005 µM): -26.8%
- inhibition ([14]; BGB IC40 combo, at 0.005 µM): -20.1%
- inhibition ([14]; BGB IC40 combo, at 0.05 µM): -26.3%
- inhibition ([14]; at 0.5 µM): -21.9% (inactive)
- inhibition ([14]; cisplatin combo, at 0.05 µM): -26.3%
- inhibition ([14]; cisplatin combo, at 0.5 µM): -35.1%
- inhibition ([14]; cisplatin combo, at 5 µM): -31.2%
- inhibition ([14]; measured here: 5 uM single agent, at 5 µM): -13.6%
- inhibition ([15]; at 0.5 µM): -23.2% (inactive)
- inhibition ([15]; measured here: with BGB IC20, at 0.5 µM): -35.9%
- inhibition ([15]; measured here: with BGB IC20, at 5 µM): -27.5%
- inhibition ([15]; measured here: with cisplatin IC20, at 0.5 µM): -20.5%
- inhibition ([15]; measured here: with cisplatin IC20, at 5 µM): -18.5%
- inhibition ([15]; single agent, at 5 µM): -28.7%
- inhibition ([16]; at 0.5 µM): -22.5% (inactive)
- inhibition ([16]; measured here: BGB combination, at 0.5 µM): -19.9%
- inhibition ([16]; measured here: BGB combination, at 5 µM): -19.5%
- inhibition ([16]; measured here: cisplatin combination, at 0.5 µM): -36.1%
- inhibition ([16]; measured here: cisplatin combination, at 5 µM): -11.6%

Structure (SMILES): Cc1nc(Nc2ncc(C(=O)Nc3c(C)cccc3Cl)s2)cc(N2CCN(CCO)CC2)n1
- nuclear beta-catenin stimulation ([1]; at 10 µM): 69.4% (active)
- nuclear beta-catenin stimulation ([1]; stimulation, at 2 µM): 65.2%
- insulin secretion stimulation [2]: -0.7% (inactive)
- viability decrease [3]: -182% (inactive)
- tube area decrease [4]: 62.2% (active)
- GLP1 secretion stimulation [5]: 2.2% (inactive)
- inhibition of viability [6]: 69.7% (active)
- viability decrease (inhibition) [7]: 87.2% (active)
- viability decrease (inhibition) [8]: 100% (active)
- red/green cell ratio (normalised) [9]: 1.54 (inactive)
- normalised cell number [9, 19]: 0.38
- normalised cell number [9, 20]: 0.58
- fold change [10, 21]: 0.896 (inactive) and 0.9 (inactive)
- fold change [10, 22]: 0.654 and 0.731
- cell count [10, 23]: 470 and 582
- cell count [10, 24]: 524 and 647
- z-score [11, 25]: 4.95 (active)
- z-score [11, 26]: -1.77
- viability ([17]; at 0.000305 µM, OCI-C5x cells, with rucaparib 10 µM, 100% = cells with rucaparib alone): 102% (inactive)
- viability ([17]; at 0.000305 µM, OCI-C5x cells, without rucaparib): 117% (inactive)
- viability ([17]; at 0.000305 µM, OCI-P5x cells, with rucaparib 20 µM, 100% = cells with rucaparib alone): 103% (inactive)
- viability ([17]; at 0.000305 µM, OCI-P5x cells, without rucaparib): 98.9% (active)
- viability ([17]; at 0.00122 µM, OCI-C5x cells, with rucaparib 10 µM, 100% = cells with rucaparib alone): 99.9% (active)
- viability ([17]; at 0.00122 µM, OCI-C5x cells, without rucaparib): 114% (inactive)
- viability ([17]; at 0.00122 µM, OCI-P5x cells, with rucaparib 20 µM, 100% = cells with rucaparib alone): 54.8% (active)
- viability ([17]; at 0.00122 µM, OCI-P5x cells, without rucaparib): 97.2% (active)
- viability ([17]; at 0.00488 µM, OCI-C5x cells, with rucaparib 10 µM, 100% = cells with rucaparib alone): 107% (inactive)
- viability ([17]; at 0.00488 µM, OCI-C5x cells, without rucaparib): 108% (inactive)
- viability ([17]; at 0.00488 µM, OCI-P5x cells, with rucaparib 20 µM, 100% = cells with rucaparib alone): 52.6% (active)
- viability ([17]; at 0.00488 µM, OCI-P5x cells, without rucaparib): 81.3% (active)
- viability ([17]; at 0.0195 µM, OCI-C5x cells, with rucaparib 10 µM, 100% = cells with rucaparib alone): 77.4% (active)
- viability ([17]; at 0.0195 µM, OCI-C5x cells, without rucaparib): 87.9% (active)
- viability ([17]; at 0.0195 µM, OCI-P5x cells, with rucaparib 20 µM, 100% = cells with rucaparib alone): 27.3% (active)
- viability ([17]; at 0.0195 µM, OCI-P5x cells, without rucaparib): 53.6% (active)
- viability ([17]; at 0.0781 µM, OCI-C5x cells, with rucaparib 10 µM, 100% = cells with rucaparib alone): 68.4% (active)
- viability ([17]; at 0.0781 µM, OCI-C5x cells, without rucaparib): 72.4% (active)
- viability ([17]; at 0.0781 µM, OCI-P5x cells, with rucaparib 20 µM, 100% = cells with rucaparib alone): 17% (active)
- viability ([17]; at 0.0781 µM, OCI-P5x cells, without rucaparib): 31.8% (active)
- viability ([17]; at 0.313 µM, OCI-C5x cells, with rucaparib 10 µM, 100% = cells with rucaparib alone): 69.2% (active)
- viability ([17]; at 0.313 µM, OCI-C5x cells, without rucaparib): 71.6% (active)
- viability ([17]; at 0.313 µM, OCI-P5x cells, with rucaparib 20 µM, 100% = cells with rucaparib alone): 17% (active)
- viability ([17]; at 0.313 µM, OCI-P5x cells, without rucaparib): 28.4% (active)
- viability ([17]; at 1.25 µM, OCI-C5x cells, with rucaparib 10 µM, 100% = cells with rucaparib alone): 66.7% (active)
- viability ([17]; at 1.25 µM, OCI-C5x cells, without rucaparib): 71.4% (active)
- viability ([17]; at 1.25 µM, OCI-P5x cells, with rucaparib 20 µM, 100% = cells with rucaparib alone): 16.6% (active)
- viability ([17]; at 1.25 µM, OCI-P5x cells, without rucaparib): 24.3% (active)
- viability ([17]; at 5 µM, OCI-C5x cells, with rucaparib 10 µM, 100% = cells with rucaparib alone): 44.6% (active)
- viability ([17]; at 5 µM, OCI-C5x cells, without rucaparib): 51.1% (active)
- viability ([17]; at 5 µM, OCI-P5x cells, with rucaparib 20 µM, 100% = cells with rucaparib alone): 2.14% (active)
- viability ([17]; at 5 µM, OCI-P5x cells, without rucaparib): 10.5% (active)
- remaining NAD [18]: 10 nM (inactive)
